Laboratory results taken from PubChem BioAssay (NCI).
About 83,000 compounds went through this panel and 20% of them were active in at least one assay; those are over-represented in the sample as a whole.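 Results are percent growth after 48 hours of single-concentration exposure. 100 means growth as in untreated cells, lower positive values show inhibition; negative values down to -100 show cell death.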 A number with no mark means an inactive call. The source made the active and inactive calls. How the source made its calls: active means growth percent below 10; inactive means the rest.

System: RXF 393 renal
Assay: NCI-60 one-dose screen, 48 h (100 = growth as untreated, 0 = no growth, -100 = all killed)
Conditions: 10 µM unless noted

| Structure (SMILES) | growth |
| --- | --- |
| O=C(Nc1cccc2ccccc12)c1cc2ccccc2cc1O | 22.7% |
| C=C(C)[C@@H]1CC[C@]2(COCCC#N)CC[C@]3(C)[C@H](CC[C@@H]4[C@@](C)(CCCNCCC#N)[C@H](C(=C)C)CC[C@]43C)[C@@H]12 | -11.8% [100 µM] (active) |
| Cc1ccc(-c2cn(C/C=C3\C=CN(S(=O)(=O)c4ccccc4)CC3)nn2)cc1 | 123% |
| CN(C)c1ccc(-c2ccc(-c3ccc(C(=N)N)cc3)s2)cc1 | 54.3% |
| CCOC(=O)c1nn(C2CCCCO2)c2ccc(NC(=O)CN3CCOCC3)cc12 (stereo unspecified) | 122% |
| Cn1cc(-c2noc(-c3cn(C)c4ncc(Br)cc34)n2)c2cc(Cl)ccc21 | 105% |
| Cc1cc2c(C(C)C)c(O)c(O)c(C=NCc3ccoc3)c2c(O)c1-c1c(C)cc2c(C(C)C)c(O)c(O)c(C=NCc3ccco3)c2c1O | 58.7% |
| Cc1cccc(C[C@H](NC(=O)Nc2ccc(C)cc2F)C(=O)N[C@@H]2C(=O)N3C[C@H](O)C[C@H]3C(=O)N3CCN(C)C[C@H]3C(=O)N[C@@H](C)C(=O)N3C[C@H](C)C[C@H]3C(=O)O[C@H]2C)c1 | 79.1% |
| COc1cc2c(c(Br)c1N)-c1cc(Br)c(N)cc1C2=O | 69.9% |
| CCN(CC)CCSC(=O)C(O)(c1ccccc1)C1CCCC1 (stereo unspecified) | 82.1% |
| CCN(CC)CCCOc1ccc2c(c1)O/C(=C\c1cccc(OC)c1)C2=O | 85.6% |
| CCOC(=O)/C(C#N)=C(\C)CCc1ccccc1 | 97.3% |
| O=C(CCN1CCCCC1)c1ccc(Cl)cc1 | 113% |
| C[C@H]1[C@H](C)CC[C@]2(C(=O)O)CC[C@]3(C)C(=CC[C@@H]4[C@@]5(C)C/C(=C/c6ccco6)C(=O)C(C)(C)[C@@H]5CC[C@]43C)[C@H]12 | -84% [100 µM] (active) |
| Cc1ccc(NC(=O)N[C@@H](Cc2cc(F)cc(F)c2)C(=O)N[C@@H]2C(=O)N3CCC[C@H]3C(=O)N3CCOC[C@H]3C(=O)N[C@@H](C)C(=O)N3C[C@H](C)C[C@H]3C(=O)O[C@H]2C)cc1 | 36.9% |
| CCCCOC(=O)c1c(C)[nH]c(/C=C2\N=C(c3ccc[nH]3)C=C2OC)c1C | -12.6% (active) |
| O=C(O)c1cn(C2CC2)c2cc(N3CCN(Cc4cc(Cl)ccc4O)CC3)c(F)cc2c1=O | 60.2% |
| C[n+]1cccc(NC(=O)c2ccc3ccc4ccc(C(=O)Nc5ccc[n+](C)c5)nc4c3n2)c1 | 33% |
| O=c1cc(-c2ccccc2)oc2cc(OCc3cn(Cc4ccc(F)cc4)nn3)cc(O)c12 | 9.11% [100 µM] (active) |
| CCc1ccc(NC(=O)N[C@@H](Cc2cc(F)cc(F)c2)C(=O)N[C@@H]2C(=O)N3C[C@H](O)C[C@H]3C(=O)N3CCOC[C@H]3C(=O)N[C@@H](C)C(=O)N3C[C@H](C)C[C@H]3C(=O)O[C@H]2C)cc1 | 88.1% |
| C=C(CC(=O)OC)C(C)=O | 112% |
| O=C1/C(=C\c2cn(CC(O)CN3CCCCC3)c3ccccc23)c2ccccc2N1c1c(Cl)cccc1Cl (stereo unspecified) | -87.6% (active) |
| CC/C=C(\C)C(CCC)(CN=O)C(=O)OCC (stereo unspecified) | 123% |
| CN(C)C(=S)Sc1ccc([N+](=O)[O-])cc1[N+](=O)[O-] | -61.1% (active) |

System: SF-268 CNS
Assay: as above
Conditions: 10 µM unless noted

| Structure (SMILES) | growth |
| --- | --- |
| CC(C)C1=NOC(=O)C1=Cc1cn(-c2ccccc2)nc1-c1ccccc1 | 93.9% |
| CCN(CC)CCCNCc1cc(-c2ccccc2)nc2ccccc12 | 39.8% |
| CCOC(=O)CCC[P+](c1ccccc1)(c1ccccc1)c1ccccc1 | 83.2% |
| Cc1cccc(C[C@H](NC(=O)Nc2ccc(Cl)cc2F)C(=O)N[C@@H]2C(=O)N3C[C@H](O)C[C@H]3C(=O)N3CCN(C)C[C@H]3C(=O)N[C@@H](C)C(=O)N3C[C@H](C)C[C@H]3C(=O)O[C@H]2C)c1 | 30% |
| COc1cc(C)cc2oc3oc(=O)c(C(=O)c4cc5cc(Br)ccc5o4)cc3c(=O)c12 | 95% |
| COc1ccc(CC(C#N)c2ccc(Cl)cc2)cc1 (stereo unspecified) | 78% |
| Clc1ccc(/C=N/Nc2nc3ccccc3s2)c(Cl)c1 | 85.4% |
| Nc1nc(SCc2cccc([N+](=O)[O-])c2)c2[nH]cnc2n1 | 90.2% |
| COC(=O)[C@]12CCC(C)(C)C[C@H]1C1=CC[C@@H]3[C@@]4(C)C/C(=C/c5cccnc5)C(=O)C(C)(C)[C@@H]4CC[C@@]3(C)[C@]1(C)CC2 | -5.3% [100 µM] (active) |
| Cn1cc(-c2nnc(-c3cn(C)c4ncccc34)o2)c2ccccc21 | 51.1% |
| Cc1ccc(C2=C/C(=C/c3ccc(Br)cc3)C(=O)N2CCc2ccc(S(N)(=O)=O)cc2)cc1 | 87.6% |
| COc1ccc2nc3cc(Cl)ccc3c(Nc3ccc(O)cc3)c2c1 | 72.8% |
| CCCCN(CC)CC(CC)Nc1cc(OC)cc2cccnc12 (stereo unspecified) | 104% |
| O=C(Nc1cccc2ccccc12)c1cc2ccccc2cc1O | 23.8% |
| C=C(C)[C@@H]1CC[C@]2(COCCC#N)CC[C@]3(C)[C@H](CC[C@@H]4[C@@](C)(CCCNCCC#N)[C@H](C(=C)C)CC[C@]43C)[C@@H]12 | 53% [100 µM] |
| Cc1ccc(-c2cn(C/C=C3\C=CN(S(=O)(=O)c4ccccc4)CC3)nn2)cc1 | 99.3% |
| CN(C)c1ccc(-c2ccc(-c3ccc(C(=N)N)cc3)s2)cc1 | 82.9% |
| CCOC(=O)c1nn(C2CCCCO2)c2ccc(NC(=O)CN3CCOCC3)cc12 (stereo unspecified) | 97.5% |
| Cn1cc(-c2noc(-c3cn(C)c4ncc(Br)cc34)n2)c2cc(Cl)ccc21 | 59.1% |

| Structure (SMILES) | growth |
| --- | --- |
| Cc1cc2c(C(C)C)c(O)c(O)c(C=NCc3ccoc3)c2c(O)c1-c1c(C)cc2c(C(C)C)c(O)c(O)c(C=NCc3ccco3)c2c1O | 34.9% |
| Cc1cccc(C[C@H](NC(=O)Nc2ccc(C)cc2F)C(=O)N[C@@H]2C(=O)N3C[C@H](O)C[C@H]3C(=O)N3CCN(C)C[C@H]3C(=O)N[C@@H](C)C(=O)N3C[C@H](C)C[C@H]3C(=O)O[C@H]2C)c1 | 31.6% |
| COc1cc2c(c(Br)c1N)-c1cc(Br)c(N)cc1C2=O | 61.6% |
| CCN(CC)CCSC(=O)C(O)(c1ccccc1)C1CCCC1 (stereo unspecified) | 91.3% |
| CCN(CC)CCCOc1ccc2c(c1)O/C(=C\c1cccc(OC)c1)C2=O | 86.1% |
| CCOC(=O)/C(C#N)=C(\C)CCc1ccccc1 | 120% |
| O=C(CCN1CCCCC1)c1ccc(Cl)cc1 | 104% |
| C[C@H]1[C@H](C)CC[C@]2(C(=O)O)CC[C@]3(C)C(=CC[C@@H]4[C@@]5(C)C/C(=C/c6ccco6)C(=O)C(C)(C)[C@@H]5CC[C@]43C)[C@H]12 | -58.7% [100 µM] (active) |
| Cc1ccc(NC(=O)N[C@@H](Cc2cc(F)cc(F)c2)C(=O)N[C@@H]2C(=O)N3CCC[C@H]3C(=O)N3CCOC[C@H]3C(=O)N[C@@H](C)C(=O)N3C[C@H](C)C[C@H]3C(=O)O[C@H]2C)cc1 | 28.5% |
| CCCCOC(=O)c1c(C)[nH]c(/C=C2\N=C(c3ccc[nH]3)C=C2OC)c1C | 19.9% |
| O=C(O)c1cn(C2CC2)c2cc(N3CCN(Cc4cc(Cl)ccc4O)CC3)c(F)cc2c1=O | 75.8% |
| C[n+]1cccc(NC(=O)c2ccc3ccc4ccc(C(=O)Nc5ccc[n+](C)c5)nc4c3n2)c1 | 53.3% |
| O=c1cc(-c2ccccc2)oc2cc(OCc3cn(Cc4ccc(F)cc4)nn3)cc(O)c12 | 14.4% [100 µM] |
| CCc1ccc(NC(=O)N[C@@H](Cc2cc(F)cc(F)c2)C(=O)N[C@@H]2C(=O)N3C[C@H](O)C[C@H]3C(=O)N3CCOC[C@H]3C(=O)N[C@@H](C)C(=O)N3C[C@H](C)C[C@H]3C(=O)O[C@H]2C)cc1 | 29.1% |
| C=C(CC(=O)OC)C(C)=O | 106% |
| O=C1/C(=C\c2cn(CC(O)CN3CCCCC3)c3ccccc23)c2ccccc2N1c1c(Cl)cccc1Cl (stereo unspecified) | -76.8% (active) |
| CC/C=C(\C)C(CCC)(CN=O)C(=O)OCC (stereo unspecified) | 105% |
| CN(C)C(=S)Sc1ccc([N+](=O)[O-])cc1[N+](=O)[O-] | 52.8% |
